Compound activity (PubChem BioAssay)
Hits are enriched below; roughly 12% of the tested compounds scored in any of these assays.
BAZ2B block – blocks human BAZ2B | Q9UIF8 | AID 504333 | AlphaScreen BAZ2B-H3K14Ac peptide displacement | Potency, µM (series often up to 114 µM), hits mostly inhibitors | 360,000 tested, 4.4% active; also: nearly all actives have a fitted effect of over 60% in size
Target sequence (Q9UIF8 whole entry, looked up): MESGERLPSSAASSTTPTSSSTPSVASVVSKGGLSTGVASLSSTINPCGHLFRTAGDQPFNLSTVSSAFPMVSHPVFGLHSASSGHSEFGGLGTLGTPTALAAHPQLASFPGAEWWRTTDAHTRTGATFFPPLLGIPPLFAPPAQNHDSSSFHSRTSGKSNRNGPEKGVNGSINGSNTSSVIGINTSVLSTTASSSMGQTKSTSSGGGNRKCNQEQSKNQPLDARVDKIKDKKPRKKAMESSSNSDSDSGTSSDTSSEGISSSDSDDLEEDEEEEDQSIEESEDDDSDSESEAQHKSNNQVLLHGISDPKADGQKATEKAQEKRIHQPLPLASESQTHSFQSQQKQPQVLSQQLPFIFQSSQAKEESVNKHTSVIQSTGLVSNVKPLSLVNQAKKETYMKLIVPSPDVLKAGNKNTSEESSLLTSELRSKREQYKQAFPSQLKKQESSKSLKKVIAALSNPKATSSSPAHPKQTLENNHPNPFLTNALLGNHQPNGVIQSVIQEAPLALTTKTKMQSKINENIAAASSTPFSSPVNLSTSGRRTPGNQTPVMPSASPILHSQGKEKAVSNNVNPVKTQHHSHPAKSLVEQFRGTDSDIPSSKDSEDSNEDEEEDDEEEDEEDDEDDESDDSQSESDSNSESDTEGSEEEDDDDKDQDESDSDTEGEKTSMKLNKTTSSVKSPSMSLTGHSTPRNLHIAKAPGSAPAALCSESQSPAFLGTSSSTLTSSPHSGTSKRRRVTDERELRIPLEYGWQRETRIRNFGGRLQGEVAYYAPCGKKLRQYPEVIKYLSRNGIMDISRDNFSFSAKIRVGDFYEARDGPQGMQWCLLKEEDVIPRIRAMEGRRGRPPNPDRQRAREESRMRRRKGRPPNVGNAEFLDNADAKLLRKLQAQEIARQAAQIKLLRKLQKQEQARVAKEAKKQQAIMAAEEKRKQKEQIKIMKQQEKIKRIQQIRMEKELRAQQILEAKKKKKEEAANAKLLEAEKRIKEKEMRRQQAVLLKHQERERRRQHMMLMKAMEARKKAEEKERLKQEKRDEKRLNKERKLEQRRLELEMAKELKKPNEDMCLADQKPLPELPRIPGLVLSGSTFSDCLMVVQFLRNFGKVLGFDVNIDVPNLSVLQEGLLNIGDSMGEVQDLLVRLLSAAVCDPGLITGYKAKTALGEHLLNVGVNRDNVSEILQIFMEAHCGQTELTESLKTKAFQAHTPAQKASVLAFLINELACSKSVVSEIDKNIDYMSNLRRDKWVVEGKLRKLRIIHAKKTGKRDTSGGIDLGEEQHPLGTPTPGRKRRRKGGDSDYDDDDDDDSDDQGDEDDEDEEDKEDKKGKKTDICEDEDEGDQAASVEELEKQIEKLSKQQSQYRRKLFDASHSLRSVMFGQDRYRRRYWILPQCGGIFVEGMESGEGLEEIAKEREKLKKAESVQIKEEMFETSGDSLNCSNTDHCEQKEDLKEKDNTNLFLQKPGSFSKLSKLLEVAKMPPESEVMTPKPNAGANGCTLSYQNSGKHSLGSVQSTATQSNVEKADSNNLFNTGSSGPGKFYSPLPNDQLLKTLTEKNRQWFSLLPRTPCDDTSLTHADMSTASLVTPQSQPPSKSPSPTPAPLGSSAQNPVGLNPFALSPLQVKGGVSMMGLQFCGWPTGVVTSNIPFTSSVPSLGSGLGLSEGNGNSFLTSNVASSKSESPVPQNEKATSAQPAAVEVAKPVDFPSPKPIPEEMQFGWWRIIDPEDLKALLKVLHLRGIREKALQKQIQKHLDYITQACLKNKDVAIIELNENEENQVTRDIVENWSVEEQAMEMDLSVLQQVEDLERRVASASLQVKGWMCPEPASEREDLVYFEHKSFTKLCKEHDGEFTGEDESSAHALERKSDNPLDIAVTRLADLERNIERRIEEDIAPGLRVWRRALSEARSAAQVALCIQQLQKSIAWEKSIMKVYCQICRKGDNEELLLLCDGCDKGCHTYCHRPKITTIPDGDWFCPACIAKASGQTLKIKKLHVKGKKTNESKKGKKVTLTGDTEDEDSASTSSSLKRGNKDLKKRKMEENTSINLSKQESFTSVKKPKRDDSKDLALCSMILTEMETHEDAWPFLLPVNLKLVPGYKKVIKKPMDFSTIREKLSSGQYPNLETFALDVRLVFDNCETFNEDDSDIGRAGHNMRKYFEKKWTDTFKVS
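Inhibition is scored as reduced AlphaScreen emission. The BAZ2B/b-H3(5-23)K14Ac complex (50 nM each) in PBS pH 7.4, 0.01% Tween-20 meets compound (up to 110 uM) for 30 min at RT before bead addition.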
G9a block – G9a (human) methyltransferase inhibition; Q96KQ7; 350,000 tested, 8.8% active; Potency, µM (top dose mostly 102 µM), usual class: inhibitors; G9a H3K9 monomethylation, AlphaScreen, 2 h; also: nearly all actives have a fitted effect of over 75% in size
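Step 1: enzyme (final 20 nM) with compound, 15 min RT. Step 2: substrate peptide 500 nM and SAM 20 uM, 2 h RT. Step 3: anti-H3K9me1 antibody and AlphaScreen beads, 10 min, then plate read.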
JMJD2A Tudor inh – blocks the human JMJD2A Tudor domain; O75164; AlphaScreen JMJD2A-Tudor / H3K4me3 peptide binding; Potency, µM (top dose mostly 114 µM), usual class: inhibitors; 390,000 tested, 4.4% active; also: nearly all actives have a fitted effect of over 50% in size
Sfp PPTase inh – Sfp phosphopantetheinyl transferase inhibition; Potency, µM, usual class: inhibitors; 310,000 tested, 3.5% active; Q9F4F7; Biochemical Sfp PPTase activity, qHTS;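 also: the enzyme is Sfp with the accession as filed and its product quenches rhodamine fluorescence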
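Buffer: 50 mM Hepes-Na pH 7.6, 10 mM MgCl2, 0.01% Nonidet P-40, 0.01% BSA. Enzyme 15 nM, pre-exposed to compound 15 min; substrates then added and fluorescence change tracked over 30 min.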
HP1b chromo inh – inhibitors of HP1-beta chromodomain binding to methylated histone tails | AlphaScreen HP1-beta / biotin-H3K9me3 peptide binding | Potency, µM (top dose mostly 114 µM), actives largely listed as inhibitors | 390,000 tested, 0.56% active; also: nearly all actives have a fitted effect of over 70% in size
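Compound inhibition of the preformed complex between 50 nM HP1-beta and 50 nM biotinylated H3K9me3 peptide was read by AlphaScreen. Buffer was PBS pH 7.4 with 0.01% Tween-20. Incubations ran 30 min at room temperature, with 10 ug/mL donor/acceptor beads.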
Large screens that a line does not name were inactive. Calls follow the shape of the dose curve; as a rule, active = well fitted curve in the direction sought with a large enough effect; inconclusive = small, poorly fitted or top-dose-only effect, or another doubt; inactive = no such curve, though single readings can be large; an effect the other way counts as inactive or inconclusive.

Cc1ccc(C)c(N2CCN(C(=O)c3cc4cc5ccc(C)cc5nc4s3)CC2)c1	none (no result: Sfp PPTase inh)
CCOC(=O)N1CCN(C(=O)c2cccc(F)c2)CC1	none
S=C(Nc1ccccc1)N1CCn2cccc2C1c1cccnc1 (configuration not stated)	G9a block inconclusive, JMJD2A Tudor inh inconclusive
CCCCOC(=O)CSC1=C(C#N)C(c2ccccc2OC)C(C#N)C(=O)N1 (configuration not stated)	BAZ2B block inconclusive, JMJD2A Tudor inh inconclusive
O=C(CC(=O)NC1CCCCC1)N/N=C/c1ccccc1Cl	none
C=CCn1c(-c2ccc(C)cc2)nc2ccccc21	none
O=C(Nc1ccc(S(=O)(=O)Nc2ccccn2)cc1)c1cccc(Cl)c1	G9a block 25µM
CC(O)CCC(=O)NCCNC(=O)CCC(C)O (configuration not stated)	JMJD2A Tudor inh 28µM
O=[N+]([O-])c1ccc(N/N=C2\CC3CC=CC23)cc1 (configuration not stated)	BAZ2B block inconclusive, G9a block 44.7µM, JMJD2A Tudor inh inconclusive
Cc1cc(OCC(=O)N2CCCC2)cc(C)c1Cl	G9a block 1.3µM
CCOC(=O)CCCCC(=O)c1[nH]c(=O)[nH]c1CSc1nc(C)cc(C)n1	BAZ2B block inconclusive, G9a block inconclusive
CC(=O)CC(=O)Nc1ccc(Nc2ccccc2)cc1	BAZ2B block inconclusive, G9a block 71µM
CN1CCN(c2ncc3nc(-c4cn(C)c5ccccc45)c(=O)n(-c4ccccc4)c3n2)CC1	none (no result: BAZ2B block, JMJD2A Tudor inh, HP1b chromo inh)
CCOc1ccccc1NC(=O)CCCNC(=O)Cn1cnc2sc(C)c(C)c2c1=O	none
CCCN1CCC(=NNc2ccc(S(=O)(=O)N3CCOCC3)cc2[N+](=O)[O-])CC1	JMJD2A Tudor inh inconclusive
O=c1cc(-c2ccc(O)cc2)oc2cc(O)c(C3OC(CO)C(O)C(O)C3O)c(O)c12 (configuration not stated)	BAZ2B block inconclusive, G9a block inconclusive, JMJD2A Tudor inh inconclusive
Brc1ccccc1CN1CCC(N2CCCCC2)CC1	none (no result: BAZ2B block)
CCN1CCN(CCCN(Cc2ccco2)C(=S)Nc2ccc(Cl)cc2)CC1	G9a block inconclusive
CCCOc1ccc(C(=O)c2nc3c(n2O)CCCCC3)cc1	JMJD2A Tudor inh inconclusive
O=C(O)Cn1c(CCS(=O)(=O)c2ccc(Br)cc2)nc2ccccc21	G9a block 45µM
CCOc1ccc(NC(=S)Nc2ccc3nsnc3c2)cc1	G9a block inconclusive, Sfp PPTase inh inconclusive, HP1b chromo inh inconclusive
NC(=S)N/N=C/c1ccccc1O	BAZ2B block 35µM, JMJD2A Tudor inh 89µM
Cc1ccc(-c2nnn(CC(=O)N(Cc3cccs3)C(C(=O)NC(C)(C)C)c3ccco3)n2)o1 (configuration not stated)	G9a block 17.8µM, Sfp PPTase inh inconclusive
COc1cccc(/C=C/C(=O)O)c1C(C)C	none (no result: BAZ2B block, JMJD2A Tudor inh, HP1b chromo inh)
CC(=O)c1ccc2c(c1)Nc1ccccc1S2	G9a block 2.82µM
CC1C=C[C@@H]2[C@H](C1)C(=O)N(Cc1ccccc1)[C@H]2c1ccccc1Br (some centres not stated)	G9a block inconclusive (no result: BAZ2B block, JMJD2A Tudor inh, HP1b chromo inh)
Cc1cc(SCC(=O)Nc2cccc(S(=O)(=O)N3CCOCC3)c2)nc2ccccc12	G9a block 39.8µM
COc1ccc(N2CCN(C(=O)c3cc4c(C)nc5ccccc5c4o3)CC2)cc1	G9a block 50µM, JMJD2A Tudor inh 56µM, HP1b chromo inh inconclusive
CCC(C)c1ccc(NC(=O)CN(C)CC(=O)Nc2cccc(OC)c2)cc1 (configuration not stated)	BAZ2B block 50.1µM, G9a block 50.1µM
O=C(CN1CCCC1)Nc1nc(-c2ccc3c(c2)CCN3C(=O)c2ccccc2F)cs1	G9a block inconclusive, JMJD2A Tudor inh inconclusive
Cc1ccc(NNC(=O)CCc2ccccc2)c(C)c1	G9a block 32µM
COc1ccc(OC)c(CCNc2nccn(-c3ccc(C)c(C)c3)c2=O)c1	BAZ2B block 25.1µM, G9a block 15.8µM, JMJD2A Tudor inh 56.2µM, HP1b chromo inh inconclusive (no result: Sfp PPTase inh)
CC1Cn2c(C(=O)NCc3ccccc3Cl)cc3cccc(c32)S1 (configuration not stated)	none (no result: Sfp PPTase inh)
O=S(=O)(Nc1cc(S(=O)(=O)N2CCOCC2)ccc1N1CCOCC1)c1ccc2c(c1)OCCO2	G9a block 40µM
Cn1c(Cc2ccc3c(c2)OCO3)nnc1SCC(=O)N1CCc2ccccc2C1	G9a block 45µM
